About 83,000 compounds went through this panel and 20% of them were active in at least one assay; those are over-represented in the sample as a whole.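 Compound tested at a single concentration for 48 hours in 96-well plates; a percent growth value below 10 was scored as active.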 Values without a mark were called inactive. Active and inactive are the calls of the source.
What was measured:
Experiment in all cases: NCI-60 one-dose screen, 48 h (100 = growth as untreated, 0 = no growth, -100 = all killed)
Conditions in all cases: 10 µM unless noted
HCT-15 colon = tested on: HCT-15 colon
HT29 colon = tested on: HT29 colon
SNB-19 CNS = tested on: SNB-19 CNS
U251 CNS = tested on: U251 CNS
PC-3 prostate = tested on: PC-3 prostate
SK-MEL-5 melanoma = tested on: SK-MEL-5 melanoma
UACC-62 melanoma = tested on: UACC-62 melanoma
SK-MEL-28 melanoma = tested on: SK-MEL-28 melanoma
LOX IMVI melanoma = tested on: LOX IMVI melanoma
SNB-75 CNS = tested on: SNB-75 CNS

SMILES	growth (HCT-15 colon)	growth (HT29 colon)	growth (SNB-19 CNS)	growth (U251 CNS)	growth (PC-3 prostate)	growth (SK-MEL-5 melanoma)	growth (UACC-62 melanoma)	growth (SK-MEL-28 melanoma)	growth (LOX IMVI melanoma)	growth (SNB-75 CNS)
CCN1CCN(c2ccc(Nc3cc(-c4cccnc4Nc4c(Cl)c(OC)cc(OC)c4Cl)ncn3)cc2)CC1	63.3%	31.9%	81%	71.6%	55.3%	74%	85.9%	100%	–	–
Cc1cc(N2CCCCC2)nc(N(CCNc2ccnc3cc(Cl)ccc23)Cc2ccccn2)n1	17.6%	13.1%	75%	–	45.1%	48.8%	67.5%	62.7%	–	–
CN(C)CCOC(=O)Nc1ccc(Cl)cc1	108%	82.7%	106%	101%	65.4%	99%	97.2%	115%	–	–
Cc1cccc(-c2cc(O)c(C(=O)N3CCOCC3)s2)c1	21.4%	52.2%	–	28.6%	60.5%	26%	34.5%	56.9%	33.2%	–
Cn1cc(Nc2nccc(-c3ccc(N4CCCC4)c(C#N)c3)n2)cn1	21.3%	20.3%	62.3%	35.8%	43%	38.8%	28.8%	64%	32.6%	–
COc1cc(CNC(=O)/C=C/C=C/c2ccc3c(c2)OCO3)ccc1OCc1cn(-c2ccc(Cl)c(Cl)c2)nn1	-49.9% (active)	–	20.5%	-57.5% (active)	-11% (active)	-41.1% (active)	-46.7% (active)	6.52% (active)	11.6%	-36.8% (active)
COc1ccc(C2CC(c3ccccc3)=NN2c2nc(C)c(C(C)=O)s2)cc1 (stereo unspecified)	98.7%	102%	99.3%	100%	97%	103%	91.5%	112%	–	–
NS(=O)(=O)Oc1ccc(-c2sc3cc(O)ccc3c2C(=O)c2ccc(OCCN3CCCCC3)cc2)cc1	36.2%	0.722% (active)	78.2%	21.9%	69.9%	46.2%	-47.2% (active)	23.6%	34.4%	–
O=[N+]([O-])c1ccccc1C(O)Cc1ccc2ccccc2n1 (stereo unspecified)	105%	112%	101%	96.9%	95.5%	89.9%	82.6%	92.9%	93%	–
CCOc1ccc(-c2nc3ccc(-c4nc5ccc(N6CCN(C)CC6)cc5[nH]4)cc3[nH]2)cc1OCC	63.7%	19.4%	8.93% (active)	4.64% (active)	17.2%	8.43% (active)	-14.3% (active)	-27.2% (active)	-74.5% (active)	–
COc1cc2c(c(OC)c1OC)C(=O)/C(=C/c1cc(C)c(O)c(C)c1)S2	25.4%	82.4%	39.2%	33%	30.9%	4.33% (active)	50.8%	59.3%	26.4%	–
Cc1ccc(NSc2ccccc2[N+](=O)[O-])cc1	27%	5.05% (active)	38.1%	21.1%	18%	13.6%	28.6%	63.7%	35%	–
Cc1cc(=O)c2cc3nc(-c4cccnc4)oc3c(Br)c2o1	106%	103%	131%	–	99.6%	105%	104%	119%	98%	–
COC(=O)c1ccc2oc(NC(=O)c3ccc(N4CCOCC4)c([N+](=O)[O-])c3)nc2c1	107%	95.6%	92.4%	92.2%	89.5%	104%	90.6%	97.4%	–	–
COC(=O)CNC(=O)C(=O)c1c(O)c(O)c(C(C)C)c2cc(C)c(-c3c(C)cc4c(C(C)C)c(O)c(O)c(C(=O)C(=O)NCC(=O)OC)c4c3O)c(O)c12	18.3%	6.08% (active)	18.5%	4.8% (active)	18.7%	50.1%	48.5%	44.7%	21.2%	–
O=C(O)CC1Sc2ccccc2NC1=O (stereo unspecified)	109%	129%	108%	–	92.1%	175%	105%	126%	96.4%	–

SMILES	growth (HCT-15 colon)	growth (HT29 colon)	growth (SNB-19 CNS)	growth (U251 CNS)	growth (PC-3 prostate)	growth (SK-MEL-5 melanoma)	growth (UACC-62 melanoma)	growth (SK-MEL-28 melanoma)	growth (LOX IMVI melanoma)	growth (SNB-75 CNS)
CN(C)c1ccc(-c2cc(-c3ccc(Nc4nc(Nc5ccccc5)nc(Nc5ccc(Cl)cc5)n4)cc3)nc(N)n2)cc1	34.4%	34.2%	66.8%	29.6%	–	31.3%	49.9%	75.4%	38.1%	–
Cc1cc(N(CCCNc2ccnc3cc(Cl)ccc23)Cc2ccccn2)nc(N2CCOCC2)n1	87.3%	56%	93.9%	94.8%	74%	105%	106%	106%	–	–
C=C1C(=O)O[C@H]2[C@H]1CC/C(Cn1cc(CNCCc3c[nH]c4ccc(Cl)cc34)nn1)=C\CC[C@@]1(C)O[C@@H]21	88.6%	21.2%	83.7%	60.2%	75%	86.6%	63%	81.5%	62%	–
C=C1c2c(C)nn(-c3ccc(S(N)(=O)=O)cc3)c2N(C)C23CC1C1(C)c4c(C)nn(-c5ccc(S(N)(=O)=O)cc5)c4N(C)C(C)(CC12)C3 (stereo unspecified)	14.6%	13.6%	43%	24.7%	23.6%	45.5%	37.5%	30.7%	–	–
CCNCCNc1cc(-c2ccc(C#N)cc2)c(C#N)c2nc3ccccc3n12	33.6%	4.72% (active)	51%	-23.4% (active)	44.7%	65.7%	-34.8% (active)	-47.7% (active)	-53.9% (active)	–
COc1ccc(OC)c(/C=C2\COc3ccc(O)cc3C2=O)c1	78.5%	45.9%	84.5%	84.6%	95.2%	–	84.3%	94.9%	51.3%	–
O=C(NCCOCCOCCOCCNC(=O)c1cc2c(o1)C(=O)c1ccccc1C2=O)NC12CC3CC(CC(C3)C1)C2	-74.7% (active)	1.21% (active)	-2.04% (active)	-22% (active)	12.1%	-97.7% (active)	–	-40.8% (active)	-46.2% (active)	–
O=C(c1ccccc1)c1ccc(N2C(=O)C3C4c5ccccc5C(/C=C/C(=O)c5ccccn5)(c5ccccc54)C3C2=O)cc1 (stereo unspecified)	-21.7% (active)	9.38% (active)	28.2%	2.15% (active)	28.4%	49.7%	21%	13.4%	-76.6% (active)	–
CC(C)n1nc(C#Cc2cccc3cc(-c4cccc(C(F)(F)F)c4)ncc23)c2c(N)ncnc21	64.3%	29.7%	99.6%	63.6%	59.6%	85.1%	66.6%	83.3%	58.1%	–
CCOC(=O)C1=C(C)NC(SCc2nnc(-c3ccc(Cl)cc3)o2)=NC1c1ccc(Cl)cc1Cl (stereo unspecified)	55.3%	–	72.9%	65.3%	45.1%	80.3%	51.6%	101%	58.3%	84.1%
Cc1[nH]c(-c2nc3ccccc3[nH]2)c(C)c1C(=O)N1CCc2sccc2C1	90%	96%	–	97.9%	87.3%	88.8%	87.8%	94.5%	93.3%	–
Cn1ncc2c(Nc3ccc(Br)cc3)nc(Nc3ccc(Br)cc3)nc21	22.4%	33.4%	71.4%	33.4%	–	47.6%	56.1%	50.1%	-5.28% (active)	–
N=c1ccn2c(n1)OC1C(O)C(CO)OC12 (stereo unspecified)	49.9%	34.4%	44%	37.7%	–	45.9%	43.9%	53.3%	–	–
C=C(C)[C@@H]1CC[C@@]2(C(=O)O)CC[C@]3(C)C(CCC4[C@@]5(C)CCC(OS(=O)(=O)c6ccccc6)C(C)(C)C5CC[C@]43C)C12 (stereo partly specified)	39.7%	58.4%	83.6%	41.5%	44.4%	35.6%	47.5%	86%	53.8%	–
CCOC(=O)c1ccc(NC(=O)CCCN(CC)CC)cc1	105%	88.6%	111%	98.2%	78.3%	110%	104%	109%	97.7%	–

From PubChem BioAssay (NCI)
